Screen size: about 53,000 sequences; about 3,700 (7%) were called active.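 Rule for the calls: active = gene knockdowns whose robust z-score for IL-1 alpha signal is at least 2 or at most -2, so actives lie on both sides; inactive = the rest.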 Shown is part of a subset that was picked to be rich in actives.
experiment: Components of the Cytosolic LPS Sensing Pathway: Gene Identification via Genome-wide siRNA Screen; details: RAW264.7 macrophages, IL-1a HTRF, actives lie on both sides, screened at 100 nM (by protocol), cells primed 5 h with Pam3CSK4 first;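 note: robust z of the log signal after scaling to non-targeting control siRNA wells of the plate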
In short: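 Supernatant IL-1a by HTRF from RAW264.7 cells primed with Pam3CSK4 (5 hours) and transfected with LipidA (24 hour) after 48h siRNA knockdown at 100 nM; cell viability checked with CellTiter-Glo.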

Sequence	z-score
GGAGGACUAGGAGUGAUUGTT against Fggy	-0.363 (inactive)
GCUUCGAGAACUUUCUCCCTT against Nrtn	0.818 (inactive)
GGAUGCAUGGCUCAAUAUUTT against Olfr1164	2.01 (active)
GGUUCAGUUUUGGCUGGCUTT against Olfr558	2.04 (active)
GGACCUGUGUGUUCUUUGATT against Amhr2	-0.505 (inactive)
CCUCAUGCAGUUAAAUAUGTT against Kera	-1.56 (inactive)
GCUGAAGUUCGUACCCUACTT against Osbp2	-2.42 (active)
UUGGCUGCAUUAUCAUGAGTT against Olfr311	-0.419 (inactive)
UCAGCUGGUUUUAAUCUCUTT against Olfr1029	-0.193 (inactive)
GGAGAAGGUUUUGAUGUGGTT against Drg1	-1.31 (inactive)
CCCUGGUCGUCAUUUUCAATT against Morc2b	1.54 (inactive)
GGUCAUUGGUUCCUCCCUUTT against C2cd4c	2.59 (active)
GGGAAGCAAUAAGUCGCCUTT against Shc4	0.394 (inactive)
GCCAGCAACCCUCUUCGUUTT against Foxo6	0.142 (inactive)
GGUGAUUCGUCAGAAGCUGTT against Gpr84	-0.61 (inactive)
GGGAAUUUAAUUUUUCGUGTT against Sfn	-0.642 (inactive)
GGCUAAUGAAGCACGCAGATT against Tspan33	0.264 (inactive)
GGAUAGCAUGCUUCCUGAGTT against Rhbdf2	-2.19 (active)
GGACAGAAUACGUGAGGAGTT against Septin5	-0.427 (inactive)
GGACAGCACAAUUACCUUUTT against Nr3c1	-0.299 (inactive)
CCUUCAACCUUCGAGAUACTT against Kcnh2	-0.417 (inactive)
GGCAUGCUUGGCUUAUUUGTT against Kcnk4	0.0317 (inactive)

Sequence	z-score
CGGGAAUAAGAUCUUUCUGTT against Zbtb22	1.43 (inactive)
GCUAAGUACGUUCAUGGCATT against Gba	0.571 (inactive)
CGAAUGAAAGAAUACCGUGTT against Dnajc6	0.0901 (inactive)
GCAACUAUGAACAAGAAUCTT against Grm3	-0.0322 (inactive)
GGAGUUUUGAAUAAACCAATT against Tmc7	-0.2 (inactive)
GGGUUAAAGCGGUUUACUUTT against Kcng3	2.72 (active)
GGGAUUCCAGACAUGGGAATT against Alg9	-0.191 (inactive)
GCAGGAACGUGAGGACCAUTT against Snip1	0.842 (inactive)
CCGUGGGUUUUUUGAAUCUTT against Slc6a1	2.63 (active)
GGCCACCAAGAAAUUCAAATT against Cd22	4.16 (active)
CCAUCUACCAUAAACUGUATT against Spata6	0.175 (inactive)
CCUCCACAUUUAUUUGCUATT against Mbtd1	1.23 (inactive)
GGACACUAUGCAAUCACCCTT against Rnf216	-0.481 (inactive)
GGCAGAGAUUGAGAGCAAGTT against Palm	2.28 (active)
GGAGAUUUAAACAGCUAGGTT against Gmip	-0.418 (inactive)
GGCUCUCAAUGAUCAUCAUTT against Aldob	-0.423 (inactive)
GGAAGAGAAUAGAUCCUAUTT against Zbtb8a	-0.388 (inactive)
GGUCAUUGAGCUGAUGGACTT against Elovl1	4.34 (active)
GGAGCUACUGUACCUUGCUTT against Ncapg2	-1.29 (inactive)
ACUUCACCAUGGUACCCGGTT against Tspo	1.06 (inactive)
GGGAAGCAGAAAUGAGAAATT against Pdcd5	0.135 (inactive)
CCCAUCUUUGCAACAUAUCTT against Scgb2b20	-1.43 (inactive)

Sequence	z-score
GGACCGCCUUCAACAACAATT against Tpgs1	2.68 (active)
GGAUGUUGAACAAAAGAAGTT against Abce1	-0.863 (inactive)
GGACACAGAAUGUUCUUGGTT against Rps3	0.029 (inactive)
AUGGGAGAAUCAGCAGAACTT against Set	-2.77 (active)
GGAUGCGCUGAUAUCAGUATT against Olfr370	1.3 (inactive)
GCCAUGAAGCUAAAUAAUCTT against Optn	-1.31 (inactive)
GGGCAAACCAGUUAGCAGATT against Atxn2	0.278 (inactive)
GCCAAAUUAGCAGCUUGUGTT against Rln3	-0.0674 (inactive)
GCCUAUGAUAAGUCUGUGUTT against Ifitm10	-2.25 (active)
GGACAACCAAGGAAGAAACTT against Fam205c	0.816 (inactive)
GACGCAAGCAGCAUUUUAUTT against R3hdm4	-0.207 (inactive)
CCGGGUAGUCUUUUUGGUGTT against 9130019O22Rik	-1.72 (inactive)
GGUCUCUGUACUUUGACUGTT against Cldn19	-1.2 (inactive)
GCAUUUUGUGGAAAAGGCUTT against Olfr582	-2.19 (active)
GGAAAAUUGAUAGCAAGCUTT against Fbxw15	1.9 (inactive)
GGAACCAUGAAAUAAAUGUTT against Acad8	0.684 (inactive)
GGAGGAAUACGUAUACUUCTT against Dipk1c	2.16 (active)
GCCGCUAACUAAAGUCAAATT against Aloxe3	1.15 (inactive)
GGUUUCUAUAAAUCUCCCUTT against Eif4b	0.895 (inactive)
CCCGGAAUAAGACAAUUUCTT against Olfr788	0.282 (inactive)
GGUCUAAUACUCAAUAGACTT against Tmem200a	0.0917 (inactive)
GGUAUGAUGAACAGUCCAGTT against Ep300	-2.35 (active)

Sequence	z-score
GGACAAGAAGAAAGAAAAGTT against Tmbim6	-1.07 (inactive)
GCAGGUCUUACCAGAUCGATT against Thap3	-0.765 (inactive)
GGUUUUACCGAUGAUGCAUTT against Pcdhb20	-0.624 (inactive)
GGUGAACUGGUCUACAACATT against Muc2	0.34 (inactive)
GGCGGACAGAAAUUAUAGATT against Tnpo3	3.19 (active)
CGUUUUUGUCUAGUUUGAATT against Macrod2	-1.08 (inactive)
GGUGAGUUUUGCUAAAAGUTT against Syp	0.783 (inactive)
CCAAACUUAAACAUGUUGUTT against Ddx21	0.364 (inactive)
GCAGGAUUCAAAGAUCUAATT against Kbtbd8	-0.587 (inactive)
GGUGCUAAUGACCUUUGAATT against Dbp	-1.5 (inactive)
GGAUAAUACAUCCCAAAACTT against Prkar2b	-0.607 (inactive)
GCCGGAAUCCUGUGGAAUCTT against Kat14	6.46 (active)
GUACGAAGACUUCUCUAGUTT against Ankrd33b	0.101 (inactive)
GCGGCCACGGGACGGCGGUTT against Hmx2	-0.455 (inactive)
GCUGUUAAGUAAUGACAGATT against Chst7	1.54 (inactive)
CCCACUUGUGGCAGUGUACTT against Stub1	0.818 (inactive)
GCAAUAACCCAAUUCCUGATT against Phex	0.179 (inactive)
GGACUGUUUUGUCUUGAAGTT against Gm5124	-1.04 (inactive)
CCAUUAACUCUUUGAGUAUTT against Omg	0.321 (inactive)
CCUUCUAAUUAUCACCAAATT against Arhgap18	-0.102 (inactive)
GCGUGUUGUGAUGUCACCUTT against Cisd1	-0.0193 (inactive)
GCAUCAUCGUGGGAAACCUTT against Olfr1284	0.331 (inactive)

Sequence	z-score
UGCAUGGACUUACGAAAGATT against Tas2r115	0.454 (inactive)
CCAUUGUGUGGUACUUAAATT against Mrm3	0.448 (inactive)
GCCAGUGCAUGAAAGAUAUTT against Kansl1l	-0.772 (inactive)
GGUGCCCACUAACUUAGAATT against Tbx21	2.3 (active)
CGGCUCUUCAAUAGAGCCUTT against Olfr123	-0.265 (inactive)
GCCUUGGACAAAAACACUATT against Ryk	-0.917 (inactive)
GCCCUCAUCAGAAGAAACUTT against Cox7b2	0.864 (inactive)
GCACUGUGACGAUACAAGATT against Asb1	-1.17 (inactive)
CCUUCCUGUUGUCAUGAGATT against Eipr1	-0.868 (inactive)
GGCAUGAGACAAGCUAGUCTT against Mrgpre	-0.463 (inactive)
GGUGAUGUAUGUUACGCUGTT against Srsf1	-0.00436 (inactive)
GCUAAGAUUCCUUCCAGUATT against Adm2	0.98 (inactive)
CCACGAGAAGUGGAUAUUATT against Plcxd3	-1.1 (inactive)
GGGACAGAGCCGAAAGAGUTT against Mrpl33	-1.39 (inactive)
CCCUCAAAGUCAUUUCAAATT against Cfap43	-1.61 (inactive)
GGACGAGAACGAUAAUUACTT against Dsc2	0.335 (inactive)
GGAAGGACAAUCAGUUCCUTT against Thsd7b	0.999 (inactive)
GGAGGACGUGAACUUUGACTT against Stk32c	0.648 (inactive)
GGACGAGAACAUCUUAAUCTT against Pim1	1.58 (inactive)
